From PubChem BioAssay (NCI) come the findings set out here.

About 83,000 compounds went through this panel and 20% of them were active in at least one assay; those are over-represented in the sample as a whole.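 Growth was measured after 48 h exposure to one concentration of compound in 96-well plates. Values under 10 count as active.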 Activity calls are given as the source filed them.

The test has as its system 786-0 renal. The experiment in a line: NCI-60 one-dose screen, 48 h (100 = growth as untreated, 0 = no growth, -100 = all killed). The following applies: 10 µM unless noted.
As to `COc1ccc2ncccc2c1Cc1c(OC)ccc2ncccc12`, the growth was 89.1% (inactive). For the molecule `COc1cc(C2CC(C3C(=O)N(C)C(=O)N(C)C3=O)=NN2c2cc(Cl)cc(Cl)c2)cc(OC)c1OC` (stereo not drawn), the growth is 99.6% (inactive). `Cc1sc2nc(NCc3ccccc3)[nH]c(=O)c2c1C`: the growth was 67.2% (inactive). As for `Cc1cc2c(cc1C)[n+](Cc1ccc3ccccc3n1)cn2Cc1ccc2ccccc2n1`, the growth is 11.2% (inactive). With `COc1cc(/C=C2\CN(S(=O)(=O)c3ccc(C)cc3)C/C(=C\c3cc(CN4CCOCC4)c(O)c(OC)c3)C2=O)cc(CN2CCOCC2)c1O` the figure was -54.3% (active); with `O=C1NCCc2c1noc2-c1ccccc1`, 96.5% (inactive).

Take `C[C@]12CCC(=O)C=C1CC[C@H]1[C@@H]3C[C@@H](O)[C@](O)(C(=O)CO)[C@@]3(C)C[C@H](O)[C@@]12F`: the growth was 111% (inactive).

On to `C/C(=C\CCc1ccsc1)CC/C=C(\C)CCCN1CCSCC1`, for which the growth was 102% (inactive). With `COC(=O)Nc1ccc2ccc3c(NC(=O)OC)ccc4ccc1c2c43` (tested in a mixture with another compound), the growth is 60% (inactive). In the case of `O=C(Nc1nc2c(C(F)(F)F)cccc2s1)c1cc(Cl)ccc1O`, the growth is 1.42% (active).

On to `COc1cc(C2=NN(C=O)C(c3cccc(Nc4ccnc5cc(Cl)ccc45)c3)C2)cc(OC)c1OC` (stereo not drawn), for which the growth was 65.2% (inactive). Consider `COc1cccc(-c2nc(-c3ccc(N)cc3)co2)c1`, for which the growth is 94.4% (inactive). For the molecule `C[C@@H]1[C@H]2[C@H](C=C3[C@@H]4CC[C@H]5Cc6nc7c(nc6C[C@]5(C)[C@H]4C[C@@H](O)[C@@]32C)C[C@@H]2CC[C@H]3C4=C[C@@H]5O[C@@]6(CC[C@](C)(CO)O6)[C@@H](C)[C@@]5(O)[C@@]4(C)[C@H](O)C[C@@H]3[C@@]2(C)C7)O[C@]12CCC(C)(C)O2`, the growth is -25.3% (active).
